Experiment [1] in a line: qHTS RealTime-Glo MT Cell Viability Assay in HEK293 cells - 0 hour (AID 1224880). Further: top concentration of the series differs between compounds; nearly all actives have a fitted effect of over 45% in size. Put shortly: (§1)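 Kinetic, non-lysing viability readout. Seed HEK293 (600/well) with reagent, incubate 5 h at 37 C/5% CO2, pin 23 nL compound in DMSO, incubate at 37 C, read luminescence at 0, 8, 16, 24, 32, 40 h.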
Background: Quantitative high-throughput screening tests each substance at several concentrations.

Experiment [2] in a line: A CellTox Green Cytotoxicity Assay to monitor cytotoxicity in HEK293 cells - 32 hour (AID 1224881). Further: nearly all actives have a fitted effect of over 40% in size. The procedure, abridged: (§2)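 Real-time, in one plate: 600 HEK293 cells/well with dead-cell DNA dye, pinned compound after 5 h, 37 C incubation over 40 h; viable cells give no appreciable fluorescence.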
The nature of experiment [3]: A CellTox Green Cytotoxicity Assay to monitor cytotoxicity in HepG2 cells - 0 hour (AID 1224882). Further: nearly all actives have a fitted effect of over 35% in size. The procedure, abridged: (§3)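 Cytotoxicity was tracked as dead-cell DNA fluorescence in HepG2 cells treated with test compounds at 37 C; each time-point value comes from one kinetic series spanning 0, 8, 16, 24, 32 and 40 h.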
Experiment [4] can be described thus: A CellTox Green Cytotoxicity Assay to monitor cytotoxicity in HEK293 cells - 8 hour (AID 1224884). Further: nearly all actives have a fitted effect of over 35% in size. Put shortly:
as §2

A short description of experiment [5]: qHTS RealTime-Glo MT Cell Viability Assay in HepG2 cells - 16 hour (AID 1224885). Further: nearly all actives have a fitted effect of over 50% in size. Put shortly:
(§4)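 Compound treatment began 5 h after plating HepG2 cells (600/well) with NanoLuc luciferase and prosubstrate. Plates stayed at 37 C for 40 h; luminescence was captured at six time points, 0 h through 40 h.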

A short description of experiment [6]: qHTS RealTime-Glo MT Cell Viability Assay in HEK293 cells - 24 hour (AID 1224886). Further: nearly all actives have a fitted effect of over 50% in size. Further: potency means the concentration at half of the fitted maximal effect. On activity change, negative = cytotoxicity: top concentration of the series differs between compounds. Put shortly:
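Quantitative high-throughput screen of the Tox21 10K library in HEK293: cells and RealTime-Glo reagents plated together, compound added at 5 h, luminescence monitored through 40 h at 37 C.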

The nature of experiment [7]: qHTS RealTime-Glo MT Cell Viability Assay in HEK293 cells - 8 hour (AID 1224887). Further: nearly all actives have a fitted effect of over 50% in size. Further: potency means the concentration at half of the fitted maximal effect. On activity change, negative = cytotoxicity: top concentration of the series differs between compounds. Put shortly: as §1
Experiment [8] can be described thus: A CellTox Green Cytotoxicity Assay to monitor cytotoxicity in HEK293 cells - 16 hour (AID 1224888). Further: nearly all actives have a fitted effect of over 35% in size. The procedure, abridged:
as §2

Experiment [9] can be described thus: qHTS RealTime-Glo MT Cell Viability Assay in HepG2 cells - 0 hour (AID 1224889). Further: nearly all actives have a fitted effect of over 50% in size. The procedure, abridged: as §4
The nature of experiment [10]: A CellTox Green Cytotoxicity Assay to monitor cytotoxicity in HepG2 cells - 32 hour (AID 1224883). Further: nearly all actives have a fitted effect of over 50% in size. The procedure, abridged: as §3

The values below come from PubChem BioAssay (Tox21).

SMILES strings stand for the structures. Values without a mark were called inactive. Records with an inconclusive call do not appear. The source made the active and inactive calls. The call rests on the fitted dose curve; in most records, active means well fitted curve in the direction sought with a large enough effect in the repeat runs; inconclusive means weak or mixed curves; inactive means no such curve, though single readings can be large; an effect the other way counts as inactive or inconclusive.
On the % scale 0 is the no-effect control and ±100 the full control effect.

With `C[Si](C)=O`, the activity change, negative = cytotoxicity in [1] is -1.57% [at 6.97 µM]; in experiment [6] it was 0.58% [at 6.97 µM]; in experiment [7], -1.9% [at 6.97 µM]; in [9], 8.65% [at 6.97 µM]. Also, the cytotoxicity increase was 10.3% [at 6.97 µM] in experiment [2] and 1.88% [at 6.97 µM] in [4]. Further, in [3], the cytotoxicity is -2.11% [at 6.97 µM]. The activity change, negative = cytotoxic in [5] is 0.315% [at 6.97 µM]. Further, the activity change in experiment [8] was 1.45% [at 6.97 µM].

On to `COCCOCCOCCOCCO`, for which the Potency entry in experiment [1], in [2], in experiment [4], in [6], in experiment [7] and in experiment [9] was “inactive” each time. Also, the result in experiment [3], in [5] and in experiment [8] was inactive.

As for `NS(=O)(=O)c1cc2c(cc1Cl)CN(C1CCCCC1)C2=O`, the Potency result in experiment [1], in experiment [2], in experiment [4] and in experiment [9] was “inactive” each time. The outcome in [3], in experiment [5] and in [8] was inactive. The Potency in experiment [6] and in experiment [7] was 9.52 µM (active) each time.

`CC(C)(C)c1nnc(NS(=O)(=O)c2ccc(N)cc2)s1`: the Potency entry in experiment [1], in experiment [2], in experiment [10], in experiment [6], in experiment [7] and in [9] was “inactive” each time. Also, the outcome in experiment [3], in [5] and in [8] was inactive.

Turning to `N[C@@H](CCC(=O)N[C@@H](CS)C(=O)NCC(=O)O)C(=O)O`, the activity change, negative = cytotoxicity is 8.63% [at 15.8 µM] in [1], 7.83% [at 15.8 µM] in [6], 10.5% [at 15.8 µM] in [7] and 1.78% [at 15.8 µM] in experiment [9]. The cytotoxicity increase in experiment [2] was 2.25% [at 15.8 µM]; in experiment [4] it was 2.4% [at 15.8 µM]. Further, the cytotoxicity in [3] was -0.523% [at 15.8 µM]. Also, the activity change, negative = cytotoxic in experiment [5] is 2.53% [at 15.8 µM]. Moreover, in [8], the activity change is 0.448% [at 15.8 µM].

Consider `CCOC(=O)c1ccc(OC(=O)CCCCCN=C(N)N)cc1`, for which the Potency result in experiment [1], in [2], in experiment [10], in experiment [6], in experiment [7] and in experiment [9] was “inactive” in each case. For the same compound, the outcome in experiment [3], in experiment [5] and in experiment [8] was inactive.

Turning to `Cc1cc(NC(=O)C2=C(O)c3ccccc3S(=O)(=O)N2C)no1`, the Potency entry in experiment [1], in experiment [2], in [4], in experiment [6] and in experiment [7] was “inactive” in each case. In addition, the compound was classed as inactive in experiment [3], in [5] and in [8].

`CCCCCCOC(=O)CC`: the Potency result in [1], in experiment [2], in experiment [4], in experiment [6], in experiment [7] and in experiment [9] was “inactive” each time. Moreover, the call in experiment [3], in experiment [5] and in experiment [8] was inactive.

As to `CCCOC(OCCC)OCCC`, the Potency entry in [1], in [2], in [4], in experiment [6], in [7] and in experiment [9] was “inactive” throughout. The call in experiment [3], in [5] and in [8] was inactive.

As for `CC1=CCC(C(C)C)=CC1`, the Potency result in experiment [1], in experiment [2], in [4], in [6], in experiment [7] and in experiment [9] was “inactive” throughout. Further, the call in [3], in [5] and in experiment [8] was inactive.

Turning to `CCOC(=O)/C=C/c1ccccc1`, the Potency result in experiment [1], in experiment [2], in experiment [10], in experiment [6] and in experiment [7] was “inactive” in each case. Also, the result in experiment [3], in experiment [5] and in experiment [8] was inactive.

Take `CCCC/C=C/C=C\C=O`: the Potency entry in [1], in experiment [2], in [10], in experiment [4], in experiment [6] and in experiment [9] was “inactive” each time. Also, the compound was called inactive in experiment [3], in [5] and in experiment [8].

`CN1C(C)(C)CCCC1(C)C`: the Potency result in experiment [1], in [2], in experiment [4], in experiment [6] and in experiment [7] was “inactive” each time. Besides, the outcome in experiment [3], in [5] and in experiment [8] was inactive.

With `FC(F)(F)c1ccccc1-n1ccnc1`, the Potency entry in experiment [1], in experiment [2], in experiment [4], in [6] and in experiment [9] was “inactive” throughout. The compound was classed as inactive in [3], in [5] and in experiment [8].

As to `Cc1cc(Cl)c(C)cc1Cl`, the Potency entry in [1], in experiment [2], in experiment [10], in [4], in experiment [6] and in experiment [9] was “inactive” each time. Moreover, the outcome in [3], in experiment [5] and in experiment [8] was inactive.

As to `CCCCCCCCCCCCCC`, the Potency entry in experiment [1], in experiment [2], in experiment [4], in [6] and in experiment [7] was “inactive” each time. Also, the call in experiment [3], in experiment [5] and in [8] was inactive.

With `Oc1cn2c(n1)Nc1ccc(Cl)c(Cl)c1C2`, the activity change, negative = cytotoxicity in experiment [1] is -2.73% [at 15.8 µM]; in [6] it was 2% [at 15.8 µM]; in experiment [9], -2.51% [at 15.8 µM]. The cytotoxicity increase in experiment [2] was -4.2% [at 15.8 µM]; in experiment [10] it was -1.99% [at 15.8 µM]; in [4], 1.16% [at 15.8 µM]. Further, in [3], the cytotoxicity was 3.67% [at 15.8 µM]. For the same compound, in [5], the activity change, negative = cytotoxic was 1.52% [at 15.8 µM]. For the same compound, the activity change in [8] is -3.07% [at 15.8 µM].

Regarding `CC(=O)Nc1ccc(S(=O)(=O)Cl)cc1`, the Potency result in experiment [1], in [2], in experiment [10], in [6] and in [9] was “inactive” each time. The compound was classed as inactive in experiment [3], in experiment [5] and in experiment [8].

Turning to `Cc1[nH]cnc1-c1ccc(Cl)cc1`, the Potency result in experiment [1], in experiment [2], in experiment [4], in [6], in experiment [7] and in [9] was “inactive” each time. Besides, the call in experiment [3], in [5] and in experiment [8] was inactive.

On to `CC1COc2ccccc2N1` (configuration not stated), for which the Potency entry in experiment [1], in experiment [2], in experiment [4] and in [7] was “inactive” throughout. Besides, the result in experiment [3], in experiment [5] and in experiment [8] was inactive.
